Compounds with a hit are over-represented: about 6.8% of the library has one in this group of screens.
KB-V1 MDR tox: KB-V1 MDR subline cytotoxicity; AID 1347076; KB-V1 MDR cells viability, CellTiter-Glo, 72 h; hit rate 3.4% among 400,000; Potency, µM (doses to about 46.1 µM), actives largely listed as cytotoxic; further: on the % scale 0 is the no-effect control and ±100 the full control effect; nearly all actives have a fitted effect of over 60% in size
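qHTS viability screen in drug-selected KB-V1 MDR cells: 72 h compound treatment at 37 degrees C, ATP luminescence end point.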
KB-3-1 cytotox: KB-3-1 parental cell cytotoxicity. KB-3-1 viability, CellTiter-Glo ATP luminescence, 72 h. Potency, µM (top dose mostly 46.1 µM), most hits filed as cytotoxic. hit rate 1.4% among 400,000. AID 1347075; further: on the % scale 0 is the no-effect control and ±100 the full control effect; nearly all actives have a fitted effect of over 60% in size
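KB-3-1 parental drug-naive adenocarcinoma cells in DMEM/10% FBS, incubated 72 h at 37 C with pin-transferred compounds across a concentration series. Viability by CellTiter-Glo luminescence; concentration-response curves fitted after normalization.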
MCF10A rereplic: DNA re-replication induction in MCF 10a cells. MCF 10A DNA re-replication, Hoechst nuclear intensity, 48 h. Potency, µM (doses to about 46.1 µM), inactives show at the highest dose activity, positive = re-replication, hits mostly activators. hit rate 2.9% among 350,000. AID 624296; further: % of control where 0% means no effect; nearly all actives have a fitted effect of over 50% in size
PINK1 modulator: modulators of PINK1 expression; AID 624263; PINK1 immunofluorescence, high-content cytometry, 24 h; hit rate 0.2% among 410,000; Potency, µM (doses to about 76.6 µM), without a hit: at the top dose activation (PINK1 increase), hits mostly activators; active means well fitted activation curve with a large enough effect; inconclusive means small, poorly fitted or top-dose-only effect; cell line not stated here; further: % of control where 0% means no effect; nearly all actives have a fitted effect of over 65% in size
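Measures PINK1 amount and localization on or inside mitochondria by immunofluorescence. Stable cells get compounds at 5 concentrations for 24 hours before fixation and staining; CCCP controls included.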
SW480 rerep: induces DNA re-replication in SW480 colon adenocarcinoma cells | SW480 DNA re-replication, Hoechst DNA content imaging, 48 h | Potency, µM (doses to about 46.1 µM), for inactives: at the top dose re-replication activation, usual class: activators | AID 624297 | hit rate 1.8% among 340,000; further: % of control where 0% means no effect; nearly all actives have a fitted effect of over 55% in size
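Per well, 250 cells were exposed to pinned compound for 48 hr. Nuclear DNA was visualised with Hoechst (40 min, 37 C) and total object intensity recorded by fluorescence scanning.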
TSG101-PTAP inh: blocks PTAP/TSG101 interaction to inhibit HIV-1 budding; Q99816; Fluorescence polarization, FITC-PTAP peptide / Tsg101 binding; Potency, µM (titrated, usually from 115 µM), for inactives: top-dose activity change, negative = inhibition, hits mostly inhibitors; 340,000 tested, under 10 active; AID 493005; active means well fitted inhibition curve with a large enough effect in the main read-out, with a control signal flat, not every such curve was filed as active; inconclusive means small, poorly fitted or top-dose-only effect, or effect the other way, or a change in a side signal; inactive means no such curve, though single readings can be large or run the other way; further: % of control where 0% means no effect
Target sequence (Q99816 whole entry, looked up): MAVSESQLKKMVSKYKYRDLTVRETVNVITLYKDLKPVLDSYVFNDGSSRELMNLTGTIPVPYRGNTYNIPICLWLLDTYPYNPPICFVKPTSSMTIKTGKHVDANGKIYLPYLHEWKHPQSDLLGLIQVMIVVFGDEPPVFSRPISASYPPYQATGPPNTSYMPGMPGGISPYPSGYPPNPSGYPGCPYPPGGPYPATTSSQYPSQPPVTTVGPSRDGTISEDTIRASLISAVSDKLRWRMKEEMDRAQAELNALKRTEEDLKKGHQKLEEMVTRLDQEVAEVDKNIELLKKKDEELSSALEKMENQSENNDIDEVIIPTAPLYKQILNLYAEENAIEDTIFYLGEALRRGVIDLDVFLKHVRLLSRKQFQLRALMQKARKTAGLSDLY
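FP read-out: FITC-PTAP peptide, 50 nM final, binding Tsg101 binding domain, 10 uM final; 20 min, r.t.; 10 mM HEPES pH 7.5, 0.15 M NaCl, 0.01% Tween 20, 3 mM EDTA, 0.1 mM TCEP.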
Starred values were filed as active, the others as inactive; i = inactive; u = inconclusive; x = no result given; [ ] = dose if it differs, or a comment. Unless noted, the call rests on the fitted dose curve; in most records, active means well fitted curve in the direction sought with a large enough effect; inconclusive means small, poorly fitted or top-dose-only effect, or another doubt; inactive means no such curve, though single readings can be large; an effect the other way counts as inactive or inconclusive. Potency means the concentration at half of the fitted maximal effect.

SMILES	KB-V1 MDR tox	KB-3-1 cytotox	MCF10A rereplic	PINK1 modulator	SW480 rerep	TSG101-PTAP inh
COc1ccccc1NC(=O)CN1C(=O)CC(c2ccc(C)c(C)c2)=Nc2ccccc21	16.4µM*	i	x	0.1%	x	x
O=S(=O)(c1ccccc1)c1nc(Nc2ccccc2N2CCOCC2)sc1Cl	20.6µM*	i	2.8%	2.9%[38.3 µM]	0.5%	-11.2%
CC(=O)c1ccc(NC(=O)C2CCN(S(=O)(=O)c3ccc4[nH]c5c(c4c3)CCCCC5)CC2)cc1	u	i	x	-0.5%	x	x
N#Cc1ccsc1NC(=O)CN(Cc1ccccc1)Cc1ccccc1	10.3µM*	u	u	6.2%	-3.2%	-3.6%
O=C(CCc1ccccc1)Nc1cc2c(cc1C(=O)O)OCCCO2	i	i	-1.8%	0.4%	-2.8%	-0.6%
CCc1ccccc1NC(=O)c1sc(-n2nc(C)c(Cc3ccc4c(c3)OCO4)c2C)nc1C	i	i	x	0.1%	x	x
COc1ccc(S(=O)(=O)c2cn(Cc3ccccc3)c3cc(N4CCCC4)c(F)cc3c2=O)cc1	i	i	x	-1.5%	x	x
O=C(NCC1CCCO1)c1cccc2c1C(=O)c1ccc(N3CCC(Cc4ccccc4)CC3)cc1S2(=O)=O (stereo not drawn)	23.1µM*	u	3.66µM*	-1.4%	2.5%	u
c1cc(-c2ccncc2)ccn1	i	i	-6.2%	0.7%	0.517µM*	0.9%
Oc1cc(-c2nc3ccccc3s2)cc2c1OCCN(Cc1cn[nH]c1-c1ccc(Cl)cc1)C2	x	x	x	0.5%	x	x
CCC(Sc1ncc(S(=O)(=O)c2ccc(Cl)cc2)c(=O)[nH]1)C(=O)Nc1ccc(OC)cc1 (stereo not drawn)	i	i	x	-0.8%	x	x
CCOC(=O)c1c(NC(=O)CSc2nnnn2-c2ccc3c(c2)OCO3)sc(C)c1C	i	i	0.0%	13.6%[38.3 µM]	u	-1.6%
CC1=C(c2ccc(C)cc2)S(=O)(=O)NC1=NCCCN1CCN(c2ccccc2F)CC1	i	i	x	-0.7%	x	x
COc1ccc(-n2cnc3cc(C(=O)NCC4CCCO4)ccc32)cc1 (stereo not drawn)	i	u	0.9%	4.8%	u	-4.1%
Cc1ccc(NC(=O)N2CCN(C/C=C/c3ccccc3)CC2)cc1	i	i	2.8%	1.2%	-10.2%	0.4%
CCOC(=O)c1c(-c2ccc(C)cc2)csc1NC(=O)c1nc(SCC)ncc1Cl	u	i	x	2.1%	x	x
CN1C/C(=C/c2ccccc2[N+](=O)[O-])C(=O)/C(=C\c2ccccc2[N+](=O)[O-])C1	i	u	1.84µM*	0.6%	1.16µM*	-6.0%
COc1ccc(CCNC(=O)C(=O)NCC(c2cccs2)S(=O)(=O)c2cccs2)cc1 (stereo not drawn)	u	u	x	2.1%	x	x
c1ccc(-c2noc(-c3ccc4c(c3)OCO4)n2)nc1	4.11µM*	4.61µM*	u	u	u	-4.4%
CCn1c(C(=O)N2CCCC(C(=O)NCCCc3ccccc3)C2)cc2sccc21 (stereo not drawn)	23.1µM*	i	u	x	10.7%	-6.9%
COc1ccc(NC(=O)C2CC(c3cc(OC)c(OC)c(OC)c3)=NO2)cc1OC (stereo not drawn)	13µM*	i	2.0%	-1.9%[38.3 µM]	1.2%	-1.2%
CN(C)c1ccc(-c2cc3ccccc3c(=O)o2)cc1	i	i	14.6µM*	2.2%	13µM*	u
COCCN(C(=S)Nc1cccc(C)c1)C(C)c1cccs1 (stereo not drawn)	i	i	-1.9%	0.6%	0.2%	0.9%
Cc1ccc(CCNC(=O)c2c(C)oc3ncnc(N4CCOCC4)c23)cc1	x	x	x	-1.9%	x	x
CCOC(=O)C1CCCN(C(=O)c2cc3cc(Br)ccc3oc2=O)C1 (stereo not drawn)	i	i	5.2%	-0.6%	6.31µM*	-7.6%
SMILES	KB-V1 MDR tox	KB-3-1 cytotox	MCF10A rereplic	PINK1 modulator	SW480 rerep	TSG101-PTAP inh
COc1cc2c(cc1NC(=O)COc1ccc(Cl)cc1)oc1ccccc12	u	i	x	0.6%	x	x
CCC(C)(C)NC(=O)C1CCN(S(=O)(=O)c2ccc3c(c2)CCCN3C(C)=O)CC1	i	i	x	-0.3%	x	x
COCCCNC(=O)/C(C#N)=C/c1c(N2CCN(c3ccccc3)CC2)nc2ccccn2c1=O	u	i	20.6µM*	0.3%	9.2µM*	-0.1%
CC(C(=O)NC1C=CS(=O)(=O)C1)N1C(=O)/C(=C/c2cccc(Cl)c2)SC1=S (stereo not drawn)	i	i	u	-0.8%	7.4%	0.0%
CCN(CC)S(=O)(=O)c1ccc(N2CCCC2)c(NS(=O)(=O)c2ccc(OC)cc2)c1	4.11µM*	i	-6.6%	4.4%	u	-0.1%
C=CCNc1nc(Cl)nc(Nc2ccc(OC)cc2)n1	13µM*	i	2.7%	-5.3%[38.3 µM]	-6.0%	-10.8%
Oc1c(Br)cc(Br)cc1CNc1ccc(F)cc1	i	i	u	25.9%	-0.1%	-3.7%
CN1CCCC(n2nc(Cc3ccc(Cl)cc3)c3ccccc3c2=O)CC1 (stereo not drawn)	u	6.51µM*	42.3%	0.1%	-28.2%	0.0%
CCn1ccnc1CN(C)Cc1cn(-c2ccc(C)cc2)nc1-c1cccc(C)c1	i	i	u	5.7%	u	-1.8%
CSC1=NSC2=NC(=O)/C(=C\c3cccs3)C(=N)N12	4.61µM*	u	u	11.9%	-13.2%	-2.2%
O=C(OCCOc1ccc(Cl)cc1)c1cc(S(=O)(=O)N2CCCCC2)ccc1N1CCOCC1	u	u	2.7%	-0.6%	-5.1%	1.0%
CCC(C)n1c(SCc2ccccc2)nc2ccsc2c1=O (stereo not drawn)	10.3µM*	u	u	u	106.6%	1.6%
Cc1ccc2[nH]cc(C(=O)CN3CCN(c4ccccc4F)CC3)c2c1	10.3µM*	i	28.2%	-2.9%[38.3 µM]	1.4%	0.3%
COc1cc(C(=O)OCC(=O)NCCCc2ccccc2)ccc1OCC(C)C	i	i	10.2%	3.1%	4.4%	1.1%
O=C(NN=Cc1ccc(O)cc1)C(=O)NN=Cc1ccc(O)cc1	i	i	-22.1%	2.7%	-4.2%	-7.5%
Cc1cc(Br)ccc1OCCCCNCCO	i	i	6.8%	0.4%	-1.1%	-0.4%
COc1ccc(NCC(=O)N/N=C/c2c(C)nn(Cc3ccccc3)c2Cl)cc1	11.6µM*	i	7.2%	1.8%	-0.2%	-0.9%
Cc1nnc2sc(-c3cccc4ccccc34)nn12	5.17µM*	7.31µM*	-188.2%[0.0737 µM]	-4.2%	-2.9%	-1.0%
CCCN(C(=O)COc1cc(=O)n(CC)c2ccccc12)c1ccc(C(C)C)cc1	13µM*	u	x	24.5%	x	x

Screens (PubChem)
